Measured values reported in PubChem BioAssay.
For part of these data: Measured potencies and affinities stand elsewhere. The source made the active and inactive calls.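 The calls were made as follows, unless noted: active = earlier screen potentiator hit that boosts the TRPC4 ion channel at some dose, with a dose response; inactive = no potentiation, no dose response, or not a prior hit.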

Legend:
[1] = system: TRPC4 beta (transient receptor potential cation channel C4), mouse; assay: activators of mouse TRPC4 channel, confirmation, cell-based, Fluo4 calcium, HEK293 TRPC4beta/mu-opioid, duplicates, 10 µM (AID 2426;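 active = fluorescence ratio normalized to control raised more than 50% in primary screen plus both repeat runs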;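 as to activation: percent rise of integrated ratio over buffer wells lacking compound which define 0%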); details: Fluo4 calcium fluorescence, at 10 µM; hits give high values
[2] = system: transient receptor potential cation channel C4 beta (TRPC4), mouse; assay: activators of mouse TRPC4 channel, confirmation, cell-based, second round, Fluo4, HEK293 TRPC4beta/mu-opioid, 1 µM (AID 2461;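 active = primary screen active and over 50% activation in each of two duplicate runs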;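 as to activation: 0% = wells without test compound as baseline of integrated fluorescence ratio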); details: Fluo4 calcium fluorescence, at 1 µM; hits give high values
[3] = system: TRPC4 (transient receptor potential cation channel C4 beta), mouse; assay: positive allosteric modulators of mouse TRPC4, confirmation, cell-based, second round, Fluo-4, HEK293 TRPC4beta/mu-opioid, 1 µM (AID 2554;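 active = primary screen hit whose fluorescence ratio, in both repeats, exceeds the weak agonist control mean by 3 SD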); details: DAMGO EC20, Fluo-4 calcium flux, at 1 µM; hits give high values
[4] = system: TRPC4 beta (transient receptor potential cation channel C4), mouse; assay: positive allosteric modulators of mouse TRPC4, confirmation, cell-based, Fluo-4, HEK293 TRPC4beta/mu-opioid (AID 2555;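 active = primary screen hit whose calcium fluorescence ratio, in both repeats, exceeds the weak agonist control mean by 3 SD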); details: DAMGO EC20, Fluo-4 calcium flux, at 10 µM; hits give high values
[5] = target: Short transient receptor potential channel 4 (Mus musculus) (UniProt Q9QUQ5); assay: inhibitors of mouse TRPC4 channel, confirmation, cell-based, Fluo4, HEK293 TRPC4beta/mu-opioid (AID 2636;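 active = calcium signal cut by more than 3 SD below the full-agonist control yet still positive, in both repeats and the earlier primary screen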); details: DAMGO, Fluo4 calcium flux, at 10 µM; hits give high values
Short transient receptor potential channel 4 (Mus musculus), sequence (Q9QUQ5 whole entry, looked up): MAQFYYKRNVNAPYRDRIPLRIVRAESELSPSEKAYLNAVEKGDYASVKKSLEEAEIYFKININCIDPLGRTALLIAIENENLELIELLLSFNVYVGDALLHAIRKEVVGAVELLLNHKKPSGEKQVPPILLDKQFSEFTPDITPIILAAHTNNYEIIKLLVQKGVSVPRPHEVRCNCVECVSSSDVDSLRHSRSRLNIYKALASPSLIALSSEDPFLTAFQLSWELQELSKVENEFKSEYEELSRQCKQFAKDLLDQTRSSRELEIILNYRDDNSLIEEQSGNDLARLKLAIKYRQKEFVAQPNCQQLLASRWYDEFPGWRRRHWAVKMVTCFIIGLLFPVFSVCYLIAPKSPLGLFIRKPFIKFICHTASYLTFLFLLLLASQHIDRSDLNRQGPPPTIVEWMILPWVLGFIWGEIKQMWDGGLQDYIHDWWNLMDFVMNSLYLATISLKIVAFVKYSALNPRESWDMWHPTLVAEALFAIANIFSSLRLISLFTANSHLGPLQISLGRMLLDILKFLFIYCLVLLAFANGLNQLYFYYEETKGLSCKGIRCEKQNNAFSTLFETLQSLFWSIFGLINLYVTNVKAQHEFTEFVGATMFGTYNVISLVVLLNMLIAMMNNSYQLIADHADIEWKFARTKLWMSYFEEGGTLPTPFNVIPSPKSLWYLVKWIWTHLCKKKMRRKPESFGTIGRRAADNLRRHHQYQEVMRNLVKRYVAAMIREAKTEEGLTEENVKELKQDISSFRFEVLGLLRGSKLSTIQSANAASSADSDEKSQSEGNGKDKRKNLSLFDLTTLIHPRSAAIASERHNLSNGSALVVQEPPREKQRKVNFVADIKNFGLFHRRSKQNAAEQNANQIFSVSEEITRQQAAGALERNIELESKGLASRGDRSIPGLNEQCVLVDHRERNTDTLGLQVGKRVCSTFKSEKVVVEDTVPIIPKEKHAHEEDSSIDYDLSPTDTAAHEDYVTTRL

[6] = target: Short transient receptor potential channel 4 (Mus musculus) (UniProt Q9QUQ5); assay: inhibitors of mouse TRPC4 channel, confirmation, cell-based, second round, Fluo4, HEK293 TRPC4beta/mu-opioid, 1 µM (AID 2637;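 active = calcium signal ratio cut to more than 3 SD under the fully stimulated control mean yet still positive, in both repeats and the primary screen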); details: Fluo4 calcium flux, DAMGO, at 1 µM; hits give high values
[7] = target: Short transient receptor potential channel 4 (Mus musculus) (UniProt Q9QUQ5); assay: TRPC4 positive allosteric modulators, dose response, cell-based, HEK293 TRPC4/mu-opioid, Fluo-4 calcium, EC20 DAMGO (AID 434941);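 also: calcium entry triggered by an EC20 dose of DAMGO at the co-expressed mu-opioid receptor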
[8] = target: Short transient receptor potential channel 4 (Mus musculus) (UniProt Q9QUQ5); assay: mouse TRPC4 channel inhibitors, dose response, cell-based, HEK293 TRPC4/mu-opioid, Fluo-4 calcium (AID 434942;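 active = primary screen inhibitor hit that blocks the TRPC4 channel at some tested dose, yielding a dose curve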)
[9] = target: Short transient receptor potential channel 6 (Mus musculus) (UniProt Q61143); assay: inhibition of mouse TRPC6 channel, confirmation, selectivity assay for TRPC4 inhibitor project, cell-based, HEK293, membrane potential dye, duplicate (AID 434948;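 active = active in primary screen and both duplicates, each dropping signal beyond three positive-control SD with fluorescence still positive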); details: HEK293 TRPC6, membrane potential dye fluorescence, at 10 µM, stimulated with maximal-effect acetylcholine; hits give high values
Short transient receptor potential channel 6 (Mus musculus), sequence (Q61143 whole entry, looked up): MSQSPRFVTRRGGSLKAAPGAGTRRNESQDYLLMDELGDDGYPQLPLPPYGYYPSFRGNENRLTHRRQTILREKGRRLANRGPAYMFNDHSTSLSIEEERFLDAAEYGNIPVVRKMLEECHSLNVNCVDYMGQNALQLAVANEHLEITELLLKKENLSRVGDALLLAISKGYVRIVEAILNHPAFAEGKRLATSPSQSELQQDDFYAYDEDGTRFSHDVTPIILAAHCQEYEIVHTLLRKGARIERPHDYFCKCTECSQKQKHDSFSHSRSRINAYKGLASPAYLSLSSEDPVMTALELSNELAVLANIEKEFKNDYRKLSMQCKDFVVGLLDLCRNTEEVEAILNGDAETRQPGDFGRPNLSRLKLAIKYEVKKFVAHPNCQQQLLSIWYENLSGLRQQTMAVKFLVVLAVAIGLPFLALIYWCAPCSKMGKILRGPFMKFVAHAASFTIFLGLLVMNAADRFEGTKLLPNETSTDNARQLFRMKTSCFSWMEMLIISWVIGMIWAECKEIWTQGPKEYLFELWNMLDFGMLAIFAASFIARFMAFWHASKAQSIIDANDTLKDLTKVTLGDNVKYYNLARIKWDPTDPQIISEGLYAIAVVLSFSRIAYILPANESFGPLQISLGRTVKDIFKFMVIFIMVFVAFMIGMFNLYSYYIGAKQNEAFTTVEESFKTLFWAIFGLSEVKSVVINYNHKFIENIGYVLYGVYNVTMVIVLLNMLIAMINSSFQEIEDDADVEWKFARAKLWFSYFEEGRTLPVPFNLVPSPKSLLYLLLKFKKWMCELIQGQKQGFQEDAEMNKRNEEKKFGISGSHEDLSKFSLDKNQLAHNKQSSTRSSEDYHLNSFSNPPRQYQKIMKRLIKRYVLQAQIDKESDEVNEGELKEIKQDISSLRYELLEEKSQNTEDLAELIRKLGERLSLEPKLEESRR

[10] = target: Short transient receptor potential channel 6 (Mus musculus) (UniProt Q61143); assay: activation of mouse TRPC6 channel, confirmation, selectivity assay for TRPC4 activator project, cell-based, HEK293, membrane potential dye, duplicate (AID 434950;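 active = membrane potential signal rise above negative control mean plus 3 SD in both duplicates, also active in the earlier TRPC4 screen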;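 as to activation: 0% = buffer only wells and 100% = acetylcholine maximal-effect wells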); details: HEK293 TRPC6, membrane potential fluorescence, at 10 µM; hits give high values
[11] = target: Short transient receptor potential channel 6 (Mus musculus) (UniProt Q61143); assay: TRPC6 potentiation by TRPC4 potentiator hits, confirmation, selectivity assay for TRPC4 potentiator project, HEK293 cells, membrane potential dye, duplicate (AID 434952;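 active = compound raising the membrane signal above positive-control mean plus 3 SD in both repeats, and a primary screen hit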); details: HEK293 TRPC6, membrane potential dye fluorescence, at 10 µM, maximal acetylcholine added after compound; hits give high values
[12] = target: Short transient receptor potential channel 4 (Mus musculus) (UniProt Q9QUQ5); assay: calcium flux activators in TRPC4/5HT1a cells, counter-screen for TRPC4 activator project, cell-based, second counter screen, HEK293 TRPC4/5HT1a, Fluo-4 (AID 434977;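 active = calcium signal rise above buffer-control mean plus 5 SD in both duplicates, and also a hit in the primary screen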;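 as to activation: plate controls were assay buffer for no effect and maximal serotonin response for full effect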); details: Fluo-4 calcium flux, at 10 µM; hits give high values
[13] = calcium flux inhibitors in TRPC4/5HT1a cells, confirmation, counter-screen for TRPC4 inhibitor project, cell-based, second counter screen, HEK293 TRPC4/5HT1a, Fluo-4 (AID 434978;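 active = primary screen active whose calcium signal fell more than 3 SD beyond the full-serotonin control mean in both duplicate plates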;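 also: serotonin given first at submaximal then at maximal dose after compound preincubation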); details: Fluo-4 calcium flux, at 10 µM, serotonin added to trigger calcium flux; hits give high values
[14] = system: TRPC4 (mouse), co-expressed with 5HT1a in HEK293; assay: calcium flux potentiators in TRPC4/5HT1a cells, confirmation, counter-screen for TRPC4 potentiator project, cell-based, second counter screen, HEK293 TRPC4/5HT1a, Fluo-4 (AID 434979;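 active = signal rise over 3 SD above mean of control wells given weak agonist, in both repeats and first screen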); details: Fluo-4 calcium flux, at 10 µM, serotonin added at its EC20 dose; hits give high values
[15] = calcium flux activation in mu-opioid HEK293 cells, confirmation, counter-screen for TRPC4 activator project, cell-based, HEK293 mu-opioid receptor line (AID 449723;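 active = hit in primary screen, with calcium signal over 5 SD above buffer well mean in both duplicates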;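 also: counter screen cells carry the mu-opioid receptor alone and lack TRPC4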); details: Fluo-4 calcium fluorescence, at 10 µM; hits give high values
[16] = calcium flux enhancement in mu-opioid HEK293 cells, confirmation, counter-screen for TRPC4 allosteric potentiator project, cell-based, HEK293 mu-opioid receptor line (AID 449724;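 active = calcium signal rise more than 3 SD above the low-dose agonist control mean, in both duplicate plates and the primary screen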;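 also: HEK293 cells carrying mu-opioid receptor only with no TRPC4 channel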); details: Fluo-4 calcium flux, at 10 µM, compound added before EC20 DAMGO stimulus; hits give high values

Measured: activation

CCn1cc(CN2CCC(n3nccc3NC(=O)CCOc3ccccc3)CC2)cn1
active: [1] 78%
inactive: all other assays above

O=C(c1c(F)cccc1F)N1CCN(c2ncc(Br)cn2)CC1
active: [1] 158% | [2] 86% | [10] 34% | [12] 68.5%
inactive: all other assays above

Cc1cc(-c2ccc(C)c(S(=O)(=O)NCCCN(Cc3ccccc3)C(C)C)c2)on1
active: [1] 161% | [10] 44.5% | [12] 56.3%
inactive: all other assays above

Cc1ccc(C)c(CN2CCC(CNC(=O)CCc3nnc4ccc(N5CCCCC5)nn34)CC2)c1
active: [1] 157% | [2] 92%
inactive: all other assays above

Cc1ccc(C)c(OCCCCn2ccnc2)c1
active: [1] 111% | [10] 58.5% | [12] 14.7%
inactive: all other assays above

CCCCCSc1nnc2c(n1)OC(c1cccn1C)N(C(C)=O)c1ccccc1-2 (stereo not given)
active: [12] 18%
inactive: all other assays above

CN(C)C(CNC(=O)/C=C/c1cccc(Cl)c1)c1ccccc1 (stereo not given)
active: [1] 148% | [2] 83% | [10] 49%
inactive: all other assays above

O=C(NC(=S)NNC(=O)[C@H]1C[C@@H]1c1ccccc1)c1cccc(F)c1
active: [1] 213% | [12] 140% | [15] 30.6%
inactive: all other assays above

COC(=O)[C@@]1(Cc2ccc(F)cc2)[C@H]2c3cc(C(=O)N(C)C)n(CCc4ccccn4)c3C[C@H]2CN1C(=O)c1ccccc1
active: [1] 136% | [10] 54%
inactive: all other assays above

Cc1cc(OCCCn2ccnc2)cc(C)c1Cl
active: [1] 67% | [10] 47.5% | [12] 15.8%
inactive: all other assays above

Cc1nc(/N=C(\N)NC(=O)NC2CCCCC2)nc2ccccc12
active: [1] 99% | [2] 66% | [12] 36.2%
inactive: all other assays above

COc1ccccc1CCC(=O)Nc1cc(S(=O)(=O)N2CCCCC2)ccc1N1CCN(C)CC1
active: [1] 153% | [2] 67% | [12] 32.8%
inactive: all other assays above

CN(CCc1ccccn1)C(=O)CC1C(=O)NCCN1Cc1ccccc1C(F)(F)F (stereo not given)
active: [1] 178% | [12] 50.4%
inactive: all other assays above

Cc1nc(NCC(c2ccccc2)N(C)C)c2c(C)c(C)sc2n1 (stereo not given)
active: [1] 204% | [2] 78% | [12] 27.8%
inactive: all other assays above

Cc1ccc(/C=N\NC(=O)C2COc3cc4ccccc4cc3O2)o1 (stereo not given)
active: [1] 102% | [10] 27% | [12] 40.6%
inactive: all other assays above
